Experimental findings from PubChem BioAssay (NCI) are described below.

What all share (experiment): NCI-60 one-dose screen, 48 h (100 = growth as untreated, 0 = no growth, -100 = all killed)
Common to all, as to settings: 10 µM unless noted

In experiment [1] the test system is SR leukemia.
Experiment [2] relates to RPMI-8226 leukemia.
The test system of experiment [3] is OVCAR-8 ovarian.
The test system of experiment [4] is OVCAR-4 ovarian.
Experiment [5] concerns SK-OV-3 ovarian.
For experiment [6], the system named is IGROV1 ovarian.
In experiment [7] the test system is OVCAR-3 ovarian.
The test system of experiment [8] is HS 578T breast.
Experiment [9] concerns NCI/ADR-RES ovarian.

The panel holds about 83,000 compounds, 20% with a hit somewhere; the sample as a whole holds those more often.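 Single-concentration screen, 48 h exposure, 96-well plates. Endpoint: percent growth. Below 10 = active.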 A number with no mark means an inactive call. Activity calls are given as the source filed them.

As for `C#CCOc1cccc(Nc2ncnc3ccc(NC(=O)CCl)cc23)c1`, the growth in experiment [1] was -42.1% (active); in experiment [2], -50.9% (active); in experiment [3] it was -4.18% (active); in experiment [4], -33.9% (active); in [5], 20.1%; in experiment [6], -57.2% (active). Further, the growth in experiment [7] is -74.8% (active); in experiment [8] it was 24.5%; in experiment [9], -1.49% (active).

`Cc1ccc(C(C(N)=O)C(C(N)=O)c2ccccc2)cc1` (centres undefined): the growth in experiment [1] is 92%; in [2], 95.4%; in experiment [3], 103%; in experiment [4], 115%; in [5], 114%; in [6], 105%. Also, the growth in experiment [7] was 114%; in experiment [8], 124%; in experiment [9], 122%.

For the molecule `CN1CCN(C(=O)c2ccc(NC(=O)Nc3ccc(-c4nc(N5CCOCC5)c5cccn5n4)cc3)cc2)CC1`, the growth in [1] was 3.45% (active); in experiment [2] it was -2.3% (active); in experiment [3] it was -3.62% (active); in experiment [4], -20.2% (active); in [5], -31.2% (active); in experiment [6], -29.2% (active). Further, the growth was -5.24% (active) in experiment [7], -28.9% (active) in experiment [8] and 60.5% in experiment [9].

For the molecule `CCN(C(=O)N1CCN(c2cc3c(cc2F)c(=O)c(C(=O)O)cn3C2CC2)CC1)c1nc(-c2ccc(Cl)cc2)cs1`, the growth in experiment [1] is 6.27% (active); in [2], 12.8%; in [3], 14.4%; in experiment [4], 25.7%; in experiment [5] it was -11.9% (active); in experiment [6], -9.58% (active). The growth is 10.1% in experiment [7], 20.7% in experiment [8] and 4.67% (active) in [9].

For `N#C/C(=C\c1ccc(Br)cc1)n1nnc2ccc(F)cc21`, the growth in [1] was -11.9% (active); in [2] it was -35.4% (active); in experiment [3] it was 7.38% (active); in [4], 24.9%; in experiment [5], 51.6%; in experiment [6] it was -31.2% (active). In addition, the growth in experiment [7] is -45.3% (active); in experiment [8], 3.56% (active); in experiment [9] it was 1.62% (active).

As to `Cn1c(-c2ccc(Br)cc2)c(O)c(=O)c2c(F)cccc21`, the growth in experiment [1] was 102%; in experiment [2], 104%; in experiment [3] it was 50.9%; in [4], 52.1%; in experiment [5], 46.3%; in experiment [6], 48.6%. In addition, the growth is 51.7% in [7], 84.9% in [8] and 21.8% in [9].

For the molecule `COc1cc(/C=C/C(=O)c2cccc(Nc3nc(Nc4ccccc4)nc(Nc4ccccc4)n3)c2)cc(OC)c1OC`, the growth in experiment [1] was 22.4%; in experiment [2], -63.1% (active); in [3], 27.2%; in experiment [4], 67.4%; in experiment [5], 90.3%; in [6] it was 37.3%. The values for the growth in experiment [7], in experiment [8] and in experiment [9] were 44.9%, 50.3% and 40.6%, respectively.

Regarding `O=C1COCCN1c1ccc(Nc2nc(Cl)nc(OCc3cn(Cc4ccccc4)nn3)n2)cc1`, the growth in [1] was 8.29% (active); in [2], 67.9%; in experiment [3] it was 79.6%; in experiment [4], 83%; in experiment [5], 88.8%; in [6] it was 62.6%. In addition, the growth in [7] was 89.4%; in experiment [8] it was 85.3%; in experiment [9], 101%.

For `CCOC(=O)CSc1ncnc2c1c(-c1ccccc1)c(-c1ccccc1)n2-c1ccc(C)cc1`, the growth in experiment [1] is 80.4%; in [2], 37.8%; in [3], 54.5%; in [4] it was 80.4%; in [5] it was 56%; in [6], 79.9%. In addition, the growth was 66.4% in experiment [7], 81.7% in experiment [8] and 98.4% in [9].

Consider `CC(C)(C)n1cc(-c2ccnc(NCCNS(=O)(=O)c3cccc(F)c3)c2)c(-c2ccccc2)n1`, for which the growth was 32.6% in experiment [1]; 61% in experiment [2]; 87.9% in experiment [3]; 72.7% in experiment [4]; 102% in experiment [5]; 97.2% in experiment [6]. In addition, the growth is 101% in [7], 92.9% in experiment [8] and 89.5% in [9].

For `CN(C)CCNc1nc2c3cc(Cl)ccc3nn2c2ccccc12`, the growth is 16.9% in experiment [1]; 50.8% in experiment [2]; 36.1% in experiment [3]; 55.6% in experiment [4]; 57.4% in experiment [5]; 39.2% in [6]. Moreover, the growth in experiment [7] is 57.8%; in [8], 68.8%; in [9], 36.5%.

As to `COc1ccc(CC(C#N)c2cc3ccccc3[nH]2)cc1` (centres undefined), the growth in experiment [1] was 96.1%; in [2] it was 71.4%; in experiment [3] it was 90.8%; in [4] it was 95.4%; in experiment [5], 94.4%; in [6], 94.7%. Further, the growth in experiment [7] is 92%; in experiment [8] it was 90.8%; in experiment [9] it was 92.8%.

For the molecule `Cc1cccnc1NC(=S)Nc1ncccc1C`, the growth in experiment [1] is 88.5%; in experiment [2], 80.9%; in experiment [3], 99.3%; in experiment [4], 134%; in [5], -65.6% (active); in experiment [6], 103%. Further, the growth in experiment [7] was 100%; in [8], 111%; in experiment [9] it was 117%.

Take `CCN(CC)c1nc(SCc2ccccc2Cl)ncc1C`: the growth was 95.6% in experiment [1]; 93.5% in experiment [2]; 104% in [3]; 101% in experiment [4]; 113% in [5]; 109% in experiment [6]. In addition, the growth is 109% in experiment [7] and 124% in experiment [8].

For the molecule `COc1ccc(-c2nc3c(c(-c4ccccc4)nn3-c3ccccc3)c(-c3ccc(N4CCN(C)CC4)cc3)c2C#N)cc1`, the growth in [1] was 63.3%; in [2], 87.4%; in experiment [3] it was 93.7%; in [4], 107%; in experiment [5], 109%; in [6], 93.8%. Also, the growth was 103% in experiment [7], 100% in [8] and 93% in [9].
